# Source: paper PMC4336329 (PLoS ONE, 2015)
# Hit rate of the full screen: of about 310,000 compounds, about 14,000 (4.5%) showed an effect of 50% or more. Effects have a minus sign here. Only a selection was taken, and strong results are over-represented in it overall.
# Target: human ether-à-go-go-related gene (hERG) potassium channel (human, UniProt Q12809)
# Experiment: primary screen, population patch clamp on CHO cells stably expressing hERG; higher = less effect of the substance
# 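Also: peak tail current of the secondary pulse compared with the same well before compound.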
# Chain of human ether-à-go-go-related gene (hERG) potassium channel (Q12809 whole entry, looked up): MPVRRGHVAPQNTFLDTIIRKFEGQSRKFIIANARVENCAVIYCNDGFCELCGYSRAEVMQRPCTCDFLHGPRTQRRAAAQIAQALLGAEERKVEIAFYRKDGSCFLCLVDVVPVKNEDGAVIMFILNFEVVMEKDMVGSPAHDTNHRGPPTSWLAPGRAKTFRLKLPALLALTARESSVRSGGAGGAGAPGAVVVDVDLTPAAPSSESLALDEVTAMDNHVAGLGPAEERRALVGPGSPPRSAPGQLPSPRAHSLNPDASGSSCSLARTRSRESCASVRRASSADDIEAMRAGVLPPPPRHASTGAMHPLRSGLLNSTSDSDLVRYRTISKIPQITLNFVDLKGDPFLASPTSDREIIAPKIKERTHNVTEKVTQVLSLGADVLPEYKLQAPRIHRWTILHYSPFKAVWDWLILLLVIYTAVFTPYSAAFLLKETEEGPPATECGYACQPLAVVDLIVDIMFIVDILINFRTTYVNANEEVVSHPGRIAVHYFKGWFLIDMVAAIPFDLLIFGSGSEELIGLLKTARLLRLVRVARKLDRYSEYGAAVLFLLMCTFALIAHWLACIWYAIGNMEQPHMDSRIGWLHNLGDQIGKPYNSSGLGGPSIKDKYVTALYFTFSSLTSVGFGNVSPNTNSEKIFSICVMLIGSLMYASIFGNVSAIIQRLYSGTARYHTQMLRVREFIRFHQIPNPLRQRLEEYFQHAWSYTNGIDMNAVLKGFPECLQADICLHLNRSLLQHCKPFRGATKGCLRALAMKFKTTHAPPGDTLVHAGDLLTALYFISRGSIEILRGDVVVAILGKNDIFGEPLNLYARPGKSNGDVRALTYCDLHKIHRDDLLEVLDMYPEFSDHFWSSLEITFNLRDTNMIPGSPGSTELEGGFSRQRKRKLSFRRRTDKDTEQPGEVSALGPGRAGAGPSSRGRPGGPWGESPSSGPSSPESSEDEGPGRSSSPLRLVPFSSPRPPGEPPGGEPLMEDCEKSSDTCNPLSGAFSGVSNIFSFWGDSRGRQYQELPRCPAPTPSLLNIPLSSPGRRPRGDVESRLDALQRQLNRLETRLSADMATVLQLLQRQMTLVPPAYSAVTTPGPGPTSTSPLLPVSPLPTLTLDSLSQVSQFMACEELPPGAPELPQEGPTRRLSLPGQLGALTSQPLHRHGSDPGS
row,SMILES,"hERG current change (%, negative = inhibition) at 10uM [%]"
1,O=C(COC(=O)c1ccc(Br)cc1)Nc1cccnc1Cl,-3.51
2,Cl.O=C(NCCCN1CCOCC1)c1ccc(CSc2ccc(Cl)cc2)cc1,-59.2
3,COc1ccc(Cn2c(=N)c(C(=O)NC3CCCCC3)cc3c(=O)n4ccccc4nc32)cc1,-68.9
4,C/C=C(\C)C(=O)NCCN1C2=NC[C@H](Cc3ccccc3)N2C[C@@H]1Cc1ccc(OC)cc1,-73.3
5,N=c1c2c3c(sc2ncn1N)CCCC3,2.04
6,O=C(c1ccc(Cn2cnnn2)cc1)N1CCCC(Nc2ccc(F)cc2)C1 (stereo not shown),-0.196
7,CCCN1CCN(c2ccc(S(N)(=O)=O)cc2[N+](=O)[O-])CC1,-31.4
8,O=C(c1ccccc1)N1CCN(Cc2cccc(Oc3ccccc3)c2)CC1,-50.1
9,O=C(/C=N/O)Nc1ccccc1C(=O)O,-13.7
10,CCOc1ccc(N2C(=O)CC(N(O)c3ccccc3)C2=O)cc1 (stereo not shown),2.96
11,COc1cccc(CC2(CO)CCCN(Cc3ccc(OC(F)F)cc3)C2)c1 (stereo not shown),-68.6
12,Cc1ccnc(N2CCC(C(=O)NCc3ccc(F)cc3)CC2)n1,-12
13,O=C(CN1C(=O)c2ccccc2S1(=O)=O)c1ccc(OC(F)F)cc1,-23
14,CN=c1sc2ccccc2n1CC(O)COCc1ccco1 (stereo not shown),-65.4
15,Clc1ccc(SCCOCCN2CCOCC2)cc1.O=C(O)C(=O)O,1.54
16,O=S(=O)(NCCCCCNS(=O)(=O)c1ccccc1)c1ccccc1,-2.98
17,O=C(NCCc1c[nH]c2ccccc12)C1Cc2ccccc2CN1C(=O)c1ccco1 (stereo not shown),-71.6
18,Cc1ccc(C)c(N2CCN(CCN3CCCCC3)CC2)c1.Cl,-3.6
19,CCCCC(=O)NC(=S)Nc1c(C)cc(Br)cc1C,2.71
20,CN1CCN(c2ccc(NC(=O)c3cc([N+](=O)[O-])ccc3N3CCOCC3)cc2)CC1,-2.4
21,Cc1ccc(C2N(c3ccc(Cl)cc3)C(=O)N3CCCN23)cc1 (stereo not shown),-1.05
22,COc1cc(SC)ccc1C(=O)N1CCN(Cc2ccccc2)CC1,-62.7

row,SMILES,"hERG current change (%, negative = inhibition) at 10uM [%]"
1,CC(OC(=O)C1CCCCC1)C(=O)Nc1cccc([N+](=O)[O-])c1 (stereo not shown),-4.48
2,Cn1c(=O)[nH]c(=O)c2c1nc(N1CCN(CCO)CC1)n2Cc1ccccc1Cl,-6.38
3,N=c1c(C(=O)NC2CCCC2)cc2c(=O)n3ccccc3nc2n1CCCN1CCOCC1,-78.2
4,CCOc1ccc(CN(C(=O)/C=C/c2ccco2)C2CCS(=O)(=O)C2)cc1 (stereo not shown),-31.6
5,CCN1CCN(CCOc2ccc(Br)cc2C)CC1.O=C(O)C(=O)O,-46.6
6,CC1CCCCN1CCCNc1c(C=O)c(=O)[nH]c2ccccc12 (stereo not shown),-3.96
7,Cc1ccc(Nc2nc3ccccc3c(=O)s2)cc1C,6.94
8,COc1ccc(C(C)=O)cc1CSc1nc2cc(C(=O)O)ccc2c(=O)n1Cc1ccccc1,12.7
9,Cc1cccc(OC(C)C(=O)Nc2ccccc2C(=O)N2CCCCC2)c1 (stereo not shown),-0.472
10,COc1ccc(/C=C/C(=O)NCC(=O)N/N=C/c2cccnc2)cc1,-14.9
11,COc1cccc(OCc2cc(C(=O)N3CCC(c4ccncc4)CC3)no2)c1,-40.9
12,Cc1ccc(CN2C(=O)S/C(=C\c3ccccc3OCC(=O)O)C2=O)cc1,1.61
13,COc1ccc(-c2[nH]ncc2CNC(C)CCn2cccn2)c(F)c1 (stereo not shown),-15.4
14,CN(C)CCCN(C(=O)c1cc(-c2cccs2)nc2ccccc12)c1nc2ccc(F)cc2s1.Cl,5.59
15,COc1ccc([N+](=O)[O-])cc1NC(=O)c1cccs1,4.41
16,Cc1ccc(C(=O)Nc2ccc(CN3CCCCC3)cc2)c(C)c1,-35.2
17,S=C(NCc1cccnc1)Nc1ccc(Oc2ccc(Cl)cc2)cc1,-0.652
18,O=C1NC(=Nc2ccccc2Cl)S/C1=C\c1cccc([N+](=O)[O-])c1,-0.316
19,CCOC(=O)C1CCCN(Cc2nc(Cc3cccc(F)c3)no2)C1 (stereo not shown),-6.6
20,CC(C)Cn1c(N2CCN(C(=O)/C=C/c3ccccc3)CC2)nc2ccccc21,-69.1
21,CCSc1nc2c(c(=O)[nH]c(=O)n2C)n1C/C=C(/C)Cl,-17.2
22,COC(=O)c1[nH]c2cc(OC)ccc2c1NC(=O)CCN1CCCCC1,-20.5

row,SMILES,"hERG current change (%, negative = inhibition) at 10uM [%]"
1,CC1=C[C@H](C)[C@H](c2c(F)cccc2Cl)CC1=O,6.22
2,CCc1nnc(NC(=O)CSc2ncc(-c3ccccc3)n2C)s1,-0.226
3,COc1ccccc1-n1c(-c2ccccc2)c[n+]2c1CCc1ccccc1-2.[Br-],-74.1
4,CCC(C)(C)NC(=O)C(c1cccc(OC)c1OC)N(CCC(C)C)C(=O)CCC(=O)Nc1cc(C)on1 (stereo not shown),11.6
5,COC(=O)c1ccc(OCCCCN2CC(C)OC(C)C2)cc1.O=C(O)C(=O)O (stereo not shown),-20
6,COc1ccc2[nH]c3c(c2c1)CCNC3C.Cl (stereo not shown),14.7
7,O=C1/C(=N\S(=O)(=O)c2cccs2)C([n+]2ccccc2)=C([O-])c2ccccc21,33.6
8,CC(C)C(NC(=O)/C=C/c1ccc(F)cc1)C(C)C,16.1
9,O=C(/C=C/c1ccc([N+](=O)[O-])cc1)NC1CC2CCC1C2 (stereo not shown),-67.8
10,O=C(CCl)Nc1cccc(Oc2ccccc2)c1,-22.4
11,CCOc1cc(NC2CS(=O)(=O)CC2O)c(OCC)cc1NC(=O)c1ccccc1 (stereo not shown),5.95
12,N#Cc1ccc(Oc2ccc(NC(=O)C3CC=CCC3C(=O)O)cc2)cc1 (stereo not shown),12.9
13,CC(=O)c1sc(NC(=O)c2ccc(COc3ccccc3Cl)o2)nc1C,33.5
14,CCOC(=O)N1CCC(N(CCN(C)C)C(=S)Nc2cccc(SC)c2)CC1,-11.6
15,CC(C)(C)OC(=O)N1CC(O)CC1C(=O)OCC(=O)c1ccc(-c2ccccc2)cc1 (stereo not shown),32
16,COc1ccc(Nc2cc(Nc3ccccc3)ncn2)cc1,11.5
17,COc1ccc(NC(=O)C2CCN(C(=O)c3cccs3)CC2)cc1,-12.4
18,O=C(NCCN1CCOCC1)C1CCC(=O)N1Cc1ccc(F)cc1 (stereo not shown),1.05
19,CCN1CCN(c2ccc(S(=O)(=O)N3CCOCC3)cc2NC(=O)CC(C)C)CC1,0.99
20,CCOc1ccc(-n2c(SCC(N)=O)nnc2-c2ccco2)cc1,-1.15
21,O=C(COc1ccc2c(-c3ccccc3)cc(=O)oc2c1)NCCCn1ccnc1,-48.7
22,CC1CCCCN1CCn1c(=S)[nH]c2cc3c(cc2c1=O)OCO3 (stereo not shown),-29

row,SMILES,"hERG current change (%, negative = inhibition) at 10uM [%]"
1,CNC(=O)c1ccsc1NC(=O)C1CCN(S(=O)(=O)c2cccs2)CC1,-55.1
2,COC(=O)c1ccc(OCC(O)CN2CCOCC2)cc1 (stereo not shown),15
3,Clc1ccc(-c2nnc(SCc3ccon3)o2)c(Cl)c1,-33.9
4,Cl.Nc1ccc2c(c1)OCCOCCOCCOCCOCCO2,-33.5
5,CCCn1nc(Oc2nc(NCC)nc(NCC)n2)ccc1=O,1.1
6,Cc1ccccc1OC(=O)Cn1c(C(F)(F)F)nc2ccccc21,3.95
7,O=C1CC(N2CCN(CCc3ccccn3)CC2)C(=O)N1c1ccc(Cl)cc1 (stereo not shown),-67.4
8,CC1CCC2C(=O)N(c3ccc(NC4CCN(Cc5ccccc5)CC4)c([N+](=O)[O-])c3)C(=O)C2C1 (stereo not shown),-41.2
9,COc1ccc2cc(-c3cc(C(=O)OCC(=O)NC4CCS(=O)(=O)C4)c4ccccc4n3)ccc2c1 (stereo not shown),16.1
10,CCCn1c(NC(=O)C2CCN(C(=O)c3ccccc3C)CC2)nc2ccccc21,-16
11,CCCc1nc(C)cc(N2CCN(c3ccccc3)CC2)n1.Cl,-51.7
12,NC(=NC(=O)c1ccc(OCC(F)(F)F)nc1)c1ccc(Cl)cc1,17.9
13,O=C(O)CCN1CCc2ccccc2C1c1ccncc1 (stereo not shown),13.2
14,COc1ccc2sc(N(CCCN(C)C)C(=O)c3ccc(S(=O)(=O)N4CCCC4)cc3)nc2c1.Cl,-43.9
15,O=C(NCC1CCCO1)c1cnn2c1NC(c1ccccc1)CC2C(F)(F)F (stereo not shown),1.68
16,CCCCOc1cccc(C(=O)Nc2ccc(NC(=O)c3ccco3)cc2)c1,8.63
17,CCc1ccc(N(CC(=O)NC(C)(C)C)C(=O)CNC(=O)c2cccs2)cc1,15.5
18,CC1CCC(C(C)C)C(OC(=O)Cn2c(COc3ccccc3)[n+](C)c3ccccc32)C1.[Cl-] (stereo not shown),-80.4
19,O=C(OCC1OC(n2ncc(=O)[nH]c2=O)C(OC(=O)c2ccccc2)C1OC(=O)c1ccccc1)c1ccccc1 (stereo not shown),14.6
20,O=C(Nc1ccc(Cl)c(C(F)(F)F)c1)NC1CC2CCCC(C1)N2Cc1ccccc1 (stereo not shown),-71
21,O=C(Nc1ccc(F)cc1F)N1CCN(CCc2ccccc2)CC1,-15.6
22,COc1ccc(CCC(C)NCc2ccc(C(F)(F)F)cc2)cc1 (stereo not shown),-66.3
